High-throughput results as filed in PubChem BioAssay.
Hits are enriched below; roughly 8.8% of the tested compounds scored in any of these assays.
HT1080NT lethal = kills 2HG-producing HT-1080-NT fibrosarcoma cells; 360,000 tested, 1.6% active; HT-1080-NT fibrosarcoma viability, CellTiter-Glo ATP luminescence, 48 h; Potency, µM (highest dose often 46.1 µM), most hits filed as cytotoxic;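 note: NT is the 2HG producing partner of a matched IDH1 knockdown line; nearly all actives have a fitted effect of over 55% in size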
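750 cells/well, RPMI + 5% FBS; 2 h settle, compound pin-transfer, 48 h at 37 degrees C. CellTiter-Glo 10 min RT, luminescence. Normalized to DMSO and media-only wells.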
KB-V1 MDR tox = kills drug-selected multidrug resistant KB-V1 cells; 400,000 tested, 3.4% active; KB-V1 MDR cells viability, CellTiter-Glo, 72 h; AID 1347076; Potency, µM (doses to about 46.1 µM), hits mostly cytotoxic; note: nearly all actives have a fitted effect of over 60% in size
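Compound-treated KB-V1 multidrug-resistant cells, 72 h, 37 degrees C; viability by CellTiter-Glo. Fitted qHTS curves give the values.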
KB-3-1 cytotox = kills parental KB-3-1 adenocarcinoma cells; Potency, µM (highest dose often 46.1 µM), hits mostly cytotoxic; KB-3-1 viability, CellTiter-Glo ATP luminescence, 72 h; 400,000 tested, 1.4% active; note: nearly all actives have a fitted effect of over 60% in size
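Here the drug-naive KB-3-1 line serves as comparator for MDR sub-line selectivity; cells received compound titrations, 72 h at 37 °C, then CellTiter-Glo readout.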
HT1080 IDH1KD tx = toxicity to HT-1080 IDH1 knockdown cells (counter line); HT-1080 IDH1 knockdown viability, ATP luminescence, 48 h; Potency, µM (series often up to 46.1 µM), most hits filed as cytotoxic; 360,000 tested, 2% active; AID 686971
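Knockdown cells (IDH1KD HT-1080) received compounds 2 h after plating at 750 cells/well and were kept 48 h at 37 °C in 5% FBS RPMI. A CellTiter-Glo luminescence read gave % activity for curve fitting.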
IL1B secr inh = blocks inflammasome-driven IL-1 beta release | THP-1 LPS/ATP IL-1B secretion, AlphaLISA, 16 h; active compounds read low | activity change, % at 57.5 µM | 360,000 tested, 4.7% active; in the data active = activity change below about -50%; inconclusive = mostly about -30% to -49%
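Secreted IL-1B measured by AlphaLISA bead assay after 16 h compound exposure of THP-1 cells; compounds (final up to 57.5 uM) added 1 h before LPS (250 ng/mL) and ATP (1.25 mM) stimulation; lower signal means less secretion.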
Each line names hits and unclear results; the compound was inactive in the other large screens. Unless noted, calls come from the whole dose curve; as a rule, active = well fitted curve in the direction sought with a large enough effect; inconclusive = small, poorly fitted or top-dose-only effect, or another doubt; inactive = no such curve, though single readings can be large; an effect the other way counts as inactive or inconclusive.

CC1CCN(C2=NC(=O)/C(=C/c3cccc(O)c3)S2)CC1	IL1B secr inh -75.2
COc1ccc(NS(=O)(=O)c2ccc(Cl)c(NC(=O)c3ccccc3F)c2)cc1	none (no result: KB-V1 MDR tox, KB-3-1 cytotox)
CCCCC(=O)Oc1ccc2oc(-c3ccc(OC)cc3)cc(=O)c2c1	KB-V1 MDR tox 6.51µM (no result: HT1080NT lethal, HT1080 IDH1KD tx, IL1B secr inh)
CC(C)(C)NC(=O)C(c1ccco1)N(C(=O)Cn1nnc(-c2ccc(F)cc2)n1)c1ccccc1F (stereo unspecified)	KB-V1 MDR tox 18.4µM, HT1080 IDH1KD tx inconclusive, IL1B secr inh inconclusive
CCCC(=O)NC(c1ccccc1Cl)c1c(O)ccc2ccccc12 (stereo unspecified)	KB-V1 MDR tox inconclusive
CCOC(=O)c1sc(NC(=O)CSc2n[nH]c(CC(C)C)n2)nc1C	KB-V1 MDR tox inconclusive
O/N=C/c1ccc2cccc(OCc3ccccc3)c2n1	none
CCCNC(=O)N1CCC(C(=O)c2cccc(F)c2)CC1	none
O=C1N[C@@H](Cc2ccccc2)C(=O)N2[C@@H]3N(S(=O)(=O)c4ccccc4)c4ccccc4[C@]3(Br)C[C@@H]12	HT1080NT lethal inconclusive, IL1B secr inh inconclusive
CCN(CC)CCCN(C(=O)c1cccs1)c1nc(-c2ccc(OC)cc2)cs1	HT1080NT lethal inconclusive, KB-V1 MDR tox 8.2µM, KB-3-1 cytotox inconclusive, HT1080 IDH1KD tx inconclusive, IL1B secr inh inconclusive
NC(=O)C1CCN(C(=S)c2ccc(-c3ccc(Br)cc3)o2)CC1	none
C/C(=N\NC(N)=S)c1ccc(-n2ccnc2)cc1	none
O=C(Nc1c(C(=O)N2CCOCC2)cnn1-c1ccccc1)c1ccccc1F	none
COc1ccc(NC(=O)c2sc(=O)n(Cc3ccccc3C#N)c2C)cc1OC	KB-V1 MDR tox 5.8µM, KB-3-1 cytotox inconclusive
CC(C)Cc1ccc(CN2CCCC(NC(=O)CCn3cnnn3)C2)cc1 (stereo unspecified)	KB-V1 MDR tox inconclusive, IL1B secr inh -60
COc1cc(CC(=O)Nc2nc(C)cs2)cc(OC)c1OC	none
CSc1ccc(/C=C/c2ccnc3ccccc23)cc1	KB-3-1 cytotox inconclusive (no result: HT1080NT lethal, HT1080 IDH1KD tx, IL1B secr inh)
CCCN1CCN(c2ncnc3sc(C(=O)Nc4ccc(N(CC)CC)cc4C)c(C)c23)CC1	none (no result: HT1080NT lethal, HT1080 IDH1KD tx, IL1B secr inh)
O=C(NCC1CCCO1)C(c1cccs1)N(Cc1ccccc1)C(=O)c1ccc(-c2ccccc2)[nH]1 (stereo unspecified)	KB-V1 MDR tox 3.66µM
O=C(c1ccc2c3n(nc2c1)-c1ccccc1CO3)N1CCCCC1	HT1080NT lethal 16µM, KB-V1 MDR tox 10µM, KB-3-1 cytotox 9.2µM, HT1080 IDH1KD tx 23µM
CC(C)CC(=O)NC(=S)Nc1cc(C(F)(F)F)ccc1N1CCOCC1	KB-V1 MDR tox 18.4µM
O=C(NC1CCCCC1)C(c1ccco1)N(Cc1cccs1)C(=O)Cn1nnc2ccccc21 (stereo unspecified)	HT1080NT lethal inconclusive, KB-V1 MDR tox 5.2µM
COc1cc2c(cc1OC)C(C)N(C(=O)c1ccc(Br)o1)CC2 (stereo unspecified)	KB-V1 MDR tox 13µM, KB-3-1 cytotox 21µM
O=C(COc1ccc(S(=O)(=O)NC2CCCCC2)cc1)N1CCN(c2cccc(Cl)c2)CC1	KB-V1 MDR tox inconclusive, KB-3-1 cytotox 13µM, HT1080 IDH1KD tx inconclusive
CN1C(=O)c2cccc3c(N(C)C)ccc(c23)C1=O	KB-V1 MDR tox 11.6µM
CCCCNC(=O)c1cccc2c(=O)c(C)c(-c3ccccc3)oc12	KB-V1 MDR tox inconclusive
Cc1ccc(NC(=O)C2CCCN(C(=O)c3ccc(Cl)cc3)C2)cc1C (stereo unspecified)	KB-V1 MDR tox inconclusive, KB-3-1 cytotox inconclusive, HT1080 IDH1KD tx inconclusive, IL1B secr inh -71.3
COc1cc(CNc2ncnc3c2ncn3[C@H]2CN(Cc3cccc4ccccc34)C[C@@H](CO)O2)cc(OC)c1OC	HT1080NT lethal inconclusive, KB-V1 MDR tox 21µM, KB-3-1 cytotox inconclusive, HT1080 IDH1KD tx inconclusive
Fc1ccc(-c2nc(-c3c[nH]c4ccccc34)cs2)cc1	KB-3-1 cytotox inconclusive (no result: HT1080NT lethal, HT1080 IDH1KD tx, IL1B secr inh)
COc1ccc(-c2nnc(SCC(=O)Nc3ccc4c(c3)OCCO4)n2N)cc1OC	none
Cc1cc(S(=O)(=O)Nc2ccc(C(=O)NCCCN3CCOCC3)cc2)ccc1F	none
O=C(Nc1ccncc1)Nc1ccc(Cl)cc1	IL1B secr inh -94
CC(=C/c1ccccc1)/C=N/n1c(-c2ccncc2)n[nH]c1=S	none
Nc1ccc2nc(-c3cccc(-c4nc5ccc(N)cc5[nH]4)c3)[nH]c2c1	none
